Measured values as given in PubChem BioAssay AID1671202 (University of Kansas High Throughput Screening Laboratory, 2021).
Values joined by “and” are separate entries in the source; they are usually repeats but may differ in a detail not shown here. Identical values can stand only once. The campaign covered roughly 190,000 compounds. About 6,900 (3.6%) were called active. Cut-off read from the data, not from the text of the source: active = inhibition above about 50%; inactive = the rest. Only a selection was taken, and actives are over-represented in it overall.

Molecular target: Huntingtin (Homo sapiens) (UniProt P42858)
Sequence (P42858 whole entry, looked up, stated change not applied): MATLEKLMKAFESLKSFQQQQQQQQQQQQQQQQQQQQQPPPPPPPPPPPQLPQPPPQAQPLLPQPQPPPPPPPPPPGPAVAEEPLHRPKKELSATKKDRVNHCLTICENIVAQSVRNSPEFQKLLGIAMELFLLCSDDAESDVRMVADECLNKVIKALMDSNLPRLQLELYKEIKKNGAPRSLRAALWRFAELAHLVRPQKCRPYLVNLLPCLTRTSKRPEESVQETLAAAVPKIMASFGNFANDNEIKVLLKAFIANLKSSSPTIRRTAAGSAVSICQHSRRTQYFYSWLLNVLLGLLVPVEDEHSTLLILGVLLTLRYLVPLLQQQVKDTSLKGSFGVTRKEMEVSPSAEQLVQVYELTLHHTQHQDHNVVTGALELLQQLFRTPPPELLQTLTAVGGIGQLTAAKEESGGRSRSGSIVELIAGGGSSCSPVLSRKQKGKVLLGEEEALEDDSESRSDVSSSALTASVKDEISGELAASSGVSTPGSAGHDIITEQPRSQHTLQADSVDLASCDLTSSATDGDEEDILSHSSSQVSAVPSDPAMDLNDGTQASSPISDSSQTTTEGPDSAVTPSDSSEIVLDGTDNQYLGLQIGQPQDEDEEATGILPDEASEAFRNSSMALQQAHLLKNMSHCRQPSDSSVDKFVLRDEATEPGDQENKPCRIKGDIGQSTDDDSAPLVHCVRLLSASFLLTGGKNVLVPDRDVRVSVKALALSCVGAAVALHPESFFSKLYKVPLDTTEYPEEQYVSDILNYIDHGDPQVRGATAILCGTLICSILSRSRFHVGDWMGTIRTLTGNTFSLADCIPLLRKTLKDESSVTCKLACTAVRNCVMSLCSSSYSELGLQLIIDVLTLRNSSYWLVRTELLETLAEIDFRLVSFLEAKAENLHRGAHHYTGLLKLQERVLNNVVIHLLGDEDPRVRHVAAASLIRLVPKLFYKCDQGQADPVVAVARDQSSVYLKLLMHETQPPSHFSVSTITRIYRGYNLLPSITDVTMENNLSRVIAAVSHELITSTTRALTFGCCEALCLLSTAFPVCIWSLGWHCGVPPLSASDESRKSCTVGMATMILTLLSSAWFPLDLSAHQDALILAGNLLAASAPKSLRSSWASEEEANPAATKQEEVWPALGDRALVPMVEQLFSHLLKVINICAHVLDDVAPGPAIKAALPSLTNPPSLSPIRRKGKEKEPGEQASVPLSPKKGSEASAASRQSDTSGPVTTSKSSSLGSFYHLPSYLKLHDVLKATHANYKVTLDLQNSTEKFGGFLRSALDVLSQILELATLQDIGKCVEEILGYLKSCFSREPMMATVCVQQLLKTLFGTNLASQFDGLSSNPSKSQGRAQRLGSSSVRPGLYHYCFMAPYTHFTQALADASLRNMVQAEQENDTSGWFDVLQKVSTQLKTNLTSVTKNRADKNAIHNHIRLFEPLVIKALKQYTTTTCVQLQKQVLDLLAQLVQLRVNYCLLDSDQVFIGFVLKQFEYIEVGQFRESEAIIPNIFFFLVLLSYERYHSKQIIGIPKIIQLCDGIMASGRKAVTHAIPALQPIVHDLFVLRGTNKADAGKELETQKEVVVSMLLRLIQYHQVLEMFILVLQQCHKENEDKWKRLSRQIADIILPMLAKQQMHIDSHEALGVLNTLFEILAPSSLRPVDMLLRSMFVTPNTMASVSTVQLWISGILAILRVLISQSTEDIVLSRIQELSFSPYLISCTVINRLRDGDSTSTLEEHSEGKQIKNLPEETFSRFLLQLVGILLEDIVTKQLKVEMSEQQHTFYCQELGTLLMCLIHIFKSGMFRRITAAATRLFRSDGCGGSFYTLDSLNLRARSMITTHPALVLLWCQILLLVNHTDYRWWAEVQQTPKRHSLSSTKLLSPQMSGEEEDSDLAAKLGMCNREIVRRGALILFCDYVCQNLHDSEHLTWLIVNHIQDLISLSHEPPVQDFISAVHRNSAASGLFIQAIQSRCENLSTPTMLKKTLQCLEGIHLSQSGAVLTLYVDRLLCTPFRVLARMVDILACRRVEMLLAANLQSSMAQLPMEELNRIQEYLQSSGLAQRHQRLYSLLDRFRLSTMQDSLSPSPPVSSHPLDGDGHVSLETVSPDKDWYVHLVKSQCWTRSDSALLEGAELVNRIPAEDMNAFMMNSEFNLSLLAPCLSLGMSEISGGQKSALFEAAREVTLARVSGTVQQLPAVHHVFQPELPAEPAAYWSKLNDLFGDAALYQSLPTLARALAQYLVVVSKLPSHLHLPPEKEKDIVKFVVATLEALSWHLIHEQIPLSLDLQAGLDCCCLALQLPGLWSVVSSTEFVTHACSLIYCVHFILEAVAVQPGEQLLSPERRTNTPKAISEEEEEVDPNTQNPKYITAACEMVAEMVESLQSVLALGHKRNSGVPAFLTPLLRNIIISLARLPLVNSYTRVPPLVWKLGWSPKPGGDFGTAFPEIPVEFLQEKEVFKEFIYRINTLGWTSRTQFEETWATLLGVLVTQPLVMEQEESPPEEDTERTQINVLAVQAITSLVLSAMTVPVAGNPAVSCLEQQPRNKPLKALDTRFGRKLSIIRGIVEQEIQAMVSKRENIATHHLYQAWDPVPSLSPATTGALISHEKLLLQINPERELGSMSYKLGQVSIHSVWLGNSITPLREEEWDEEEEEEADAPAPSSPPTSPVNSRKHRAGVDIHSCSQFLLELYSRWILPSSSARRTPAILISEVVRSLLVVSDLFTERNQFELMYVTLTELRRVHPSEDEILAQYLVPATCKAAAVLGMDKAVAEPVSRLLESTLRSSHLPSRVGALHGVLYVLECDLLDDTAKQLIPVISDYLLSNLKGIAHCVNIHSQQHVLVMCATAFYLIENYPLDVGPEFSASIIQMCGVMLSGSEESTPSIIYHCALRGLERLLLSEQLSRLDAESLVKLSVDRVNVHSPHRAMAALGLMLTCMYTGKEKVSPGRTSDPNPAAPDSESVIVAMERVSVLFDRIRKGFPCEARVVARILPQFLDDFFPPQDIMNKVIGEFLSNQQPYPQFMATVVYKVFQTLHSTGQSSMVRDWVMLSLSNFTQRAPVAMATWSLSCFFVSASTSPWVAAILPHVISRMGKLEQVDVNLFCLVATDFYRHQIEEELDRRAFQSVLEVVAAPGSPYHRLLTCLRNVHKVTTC
Assay: mutant huntingtin-calmodulin interaction inhibitors – biochemical, AlphaScreen, primary screen (AID 1671202);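 for inhibition: 0% = both proteins with DMSO and 100% = one protein alone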
Settings: AlphaScreen His-mHTT/GST-CaM binding, luminescence; at 15 µM, active compounds read high

SMILES	inhibition
O=C(NCCc1ccccc1)c1cc2n(n1)CCCN(Cc1ccc(F)cc1)C2=O	3.53% (inactive)
CN(C)Cc1c(O)ccc2c1OC(=Cc1cccs1)C2=O	1.1% (inactive)
O=[N+]([O-])c1ccc(C=Nc2cccc(Cl)c2)cc1	30% (inactive)
CCCNC(=O)C1CCN(c2nc3ccsc3c(=O)n2Cc2ccccc2)CC1	-1.4% (inactive)
CC1=C(C(=O)Nc2ccc(C)cc2)C(c2cccc([N+](=O)[O-])c2)n2ncnc2N1 (centres undefined)	7% (inactive)
O=C(Cc1ccccc1)ON=C1C=CC(=NOC(=O)c2ccccc2)C=C1	14% (inactive)
O=S1(=O)c2ccc(Br)cc2OC[C@@H](Cc2ccccc2)N1Cc1cn(Cc2ccco2)nn1	5.1% (inactive)
O=C1/C(=C/c2cccs2)CC2CC1C/C(=C\c1cccs1)C2=O	31% (inactive)
COc1ccc(N2C(=O)CC(Nc3ccc(OC(F)(F)F)cc3)C2=O)cc1 (centres undefined)	-4% (inactive)
O=[N+]([O-])c1cccc(C=Nc2ccc3nc(-c4cccc(F)c4)oc3c2)c1O	1% (inactive)
O=c1c(-c2ccc3c(c2)OCCO3)c(C(F)(F)F)oc2cc(O)cc(O)c12	54.5% (active)
COc1ccc(C2=NN3C(C2)c2ccccc2OC3c2cccc([N+](=O)[O-])c2)cc1 (centres undefined)	10% (inactive)
CCCCN(C)C(=O)C1CCCN(c2ncccc2-c2noc(C3CCC3)n2)C1 (centres undefined)	23.9% (inactive)
CCCCN1C(=O)C(C)(C(=O)Nc2cccc(OC)c2)Oc2cccnc21 (centres undefined)	4.7% (inactive)
O=C(NCc1ccc2[nH]c3c(c2c1)CCCC3)C1CC1	7.3% (inactive)
Cc1ccc(S(=O)(=O)Nc2ccccc2C(=O)NN)cc1	5.3% (inactive)
O=C1C(c2ccc(F)cc2)N(C2CCCC2)C(=O)CN1C1CCCCCC1 (centres undefined)	-6% (inactive)
Cc1ccccc1-n1nc2c(c1NC(=O)C1CC1)CSC2	60% (active)
CCOc1ccccc1C(=O)Nc1nn(C)c2c1C(c1cccs1)CC(=O)N2 (centres undefined)	100% (active)
COc1cc(CNc2ccc(F)cc2)ccc1OCc1ccccc1	55.7% (active)
Cc1ccccc1-n1nc2c(c1NC(=O)/C=C/c1ccco1)CSC2	98% (active)
Cc1ccc(F)cc1NS(=O)(=O)c1cccc2cccnc12	2% (inactive)

SMILES	inhibition
CCOc1cccc2cc(C(=O)Nc3ccc(Cl)cc3Cl)c(=O)oc12	1% (inactive)
CCOC(=O)C1CCCN(C(=O)c2nn(-c3ccc(F)cc3)c(=O)cc2OC)C1 (centres undefined)	-5.9% (inactive)
COc1ccc(NC(=O)N2CCC(Cc3ccccc3)CC2)cc1	-3.2% (inactive)
CC1=NN(c2ccc(Cl)cc2Cl)C(=O)/C1=C/c1ccc(Cl)cc1	27% (inactive)
O=[N+]([O-])c1ccccc1S(=O)(=O)Nc1cccc2cccnc12	98.6% (active) and 99% (active)
COc1ccc(OC)c(NC(=O)N2CCc3cn(CC(C)C)c4cccc(c34)C2)c1	69.3% (active)
Cc1ccc(S(=O)(=O)CCC(=O)Nc2c(F)cccc2F)cc1	0% (inactive)
O=C(O)/C(=C\c1cccc([N+](=O)[O-])c1)NC(=O)c1ccco1	-2.8% (inactive)
CSCCC(NS(=O)(=O)c1cccs1)C(=O)O (centres undefined)	-3.2% (inactive)
O=C1CC(O)(C(F)(F)F)Oc2ccc(Cl)cc21 (centres undefined)	0% (inactive)
Cc1cccc(NC(=O)c2ccc(F)c(S(=O)(=O)N3CCc4ccccc43)c2)c1	-8% (inactive)
NS(=O)(=O)c1ccc(Nc2nc(-c3ccccc3)cs2)cc1	21% (inactive)
CN(C)C(=O)c1cnn(-c2ccccc2)c1-n1cccc1	2.9% (inactive)
O=[N+]([O-])c1ccccc1/C=C/CN1CCN(C/C=C/c2ccccc2)CC1	75.3% (active)
CC1(C)c2ccccc2N(CCO)C12C=Cc1cc([N+](=O)[O-])ccc1O2 (centres undefined)	62% (active)
C=CCN1C=C(c2ccc3ccccc3n2)C(C#N)c2ccccc21 (centres undefined)	15% (inactive)
O=C(N/N=C/C=C\c1ccco1)c1ccco1	inactive
COc1ccc(NS(=O)(=O)c2ccc(N3C(=O)CCC3=O)cc2)c(OC)c1	-10.9% (inactive)
Nc1cc(C2CCN(C(=O)Nc3cc(Cl)cc(Cl)c3)CC2)no1	1.32% (inactive)
CN1CCN(C(=O)c2cc3c(=O)n(C)ccc3n2C)CC1	-9.9% (inactive)
O=C(Nc1ccc([N+](=O)[O-])cc1)C12CC3CC(C1)CC(c1ccccc1)(C3)C2	14.9% (inactive)
COc1ccc2nc3sc(C(=O)N(C)c4cccc(C)c4)cc3cc2c1	5% (inactive)

SMILES	inhibition
COc1ccc(-c2cc3nc4c(c(=O)n3[nH]2)CN(C(=O)CSc2ccccc2)CC4)cc1	9.49% (inactive)
Cc1ccc(C(=O)NCCOc2cccc3cccnc23)cc1	9% (inactive) and -2% (inactive)
O=C1C[C@@H]2c3c(cccc3CN1Cc1ccccc1)C[C@@H](O)[C@H]2O	1.6% (inactive)
Cc1nc(-c2ccccc2)oc1CC(=O)NCCN1CCCCCC1	100% (active)
COc1ccc(N2C(=O)NC3CC2(C)Oc2ccccc23)cc1Cl (centres undefined)	-0.83% (inactive)
CN1CCN(CC(=O)Nc2c3c(nc4ccccc24)N(c2ccccc2)CC3)CC1	-4% (inactive)
CCN1c2ccc(C)cc2C(=O)NC12CCN(C(=O)c1cc(F)cc(F)c1)CC2	3.5% (inactive)
CCOc1ccc(NC(=O)c2ccc(F)c(S(=O)(=O)NC3CCCCCC3)c2)cc1	11% (inactive)
CN(C)c1ccc(CN2CCc3nc(N4CCOCC4)ncc3C2)cc1	96.6% (active)
Cc1cc(S(=O)(=O)NCC2(O)CCOCC2)c(Cl)cc1Cl	-11.3% (inactive)
CCn1nccc1C(=O)N1CC2CC(NC(=O)c3cccs3)C1C2 (centres undefined)	1.26% (inactive)
CN(C)c1ccc(C2Nc3ccccc3NC3=C2C(=O)CC(c2ccc(Cl)cc2)C3)cc1 (centres undefined)	63% (active)
CC1C(=O)N(Cc2cn(CC3CCCCC3)nn2)CCS(=O)(=O)N1Cc1ccc(-c2cccc(N(C)C)c2)cc1 (centres undefined)	65.9% (active)
Cc1ccc(-c2cc3c(N4CCC(C(=O)NCc5cccnc5)CC4)nccn3n2)cc1C	59.9% (active)
O=[N+]([O-])c1cc(Cl)ccc1N1CCCNCC1	-0.3% (inactive)
CC(=O)Nc1ccc(N2CCCCC2)nc1	2.4% (inactive)
COc1cccc(N2C(=O)C3CCCN3C2c2ccc(F)cc2)c1 (centres undefined)	5.08% (inactive)
CCNc1cc(Nc2ccccc2)c2c3c(onc13)-c1ccccc1C2=O	100% (active)
CC(C)(c1ccccc1)c1ccc(OCC(=O)Nc2ncn[nH]2)cc1	16% (inactive)
CN(C(=O)c1ccccn1)C1(C(=O)NC2CCCC2)CCCCC1	-4% (inactive)
